# Several values for one entry are separate records, joined by “and”; a condition that tells them apart may be missing. Equal values may be shown once. This is part of a sample that, as a whole, favours compounds with a hit. Of some 83,000 tested, about 20% had one in any assay.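 The endpoint reported here, percent growth, reads 100 for growth as untreated, 0 for no net growth and -100 for all cells dead.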 Values without a mark were called inactive. Activity calls are given as the source filed them. How the source made its calls: active means growth percent below 10; inactive means the rest.
# Test system: MDA-MB-468 breast
# Test: NCI-60 one-dose screen, 48 h (100 = growth as untreated, 0 = no growth, -100 = all killed)
# Details: 10 µM unless noted
row,Compound,growth
1,CNCc1cccc2c1OCCOCCOCCN(C)S(=O)(=O)c1ccc(cc1)-c1cnc(N)c(n1)C(=O)N2,68.5%
2,COc1ccc2c(c1)C=C1CSCC3=Cc4cc(OC)ccc4OC13O2,21.3%
3,CS(=O)(=O)c1ncc(-c2ccccc2)cn1,95.6%
4,Cc1cc(CC(=O)O)n(C)c1C(=O)c1ccc(Cl)cc1,101%
5,Cc1ccc(-n2c(C)nn3c(=O)c4c5c(sc4nc23)CN(C)CC5)cc1,102%
6,COc1ccc2nc3cc(Cl)ccc3c(N3CCN(c4ccnc(N5CCOCC5)n4)CC3)c2c1,-54.8% (active)
7,COc1c(O[C@@H]2OC(CO)[C@H](O)[C@H](O)C2O)cc2oc3cc(O)c(CC=C(C)C)c(O)c3c(=O)c2c1CC=C(C)C (stereo partly specified),99.8%
8,N#Cc1cccc(CN2CCC3=C(C2)C(=O)N(Cc2ccc(Cl)cc2)C2=NCCN23)c1,-14.9% (active)
9,CC(C)(C)C(=O)OCOP(=O)(OCOC(=O)C(C)(C)C)C1CCCN(OC(=O)c2ccccc2)C1=O (stereo unspecified),29.6%
10,S=c1[nH]nc(-c2cc3ccc2CCc2ccc(cc2)CC3)n1-c1ccccc1,109%
11,O=C(CSc1nnc(-c2cccs2)n1-c1ccccc1)Nc1ccc(F)cc1,88.7%
12,CCOC(=O)c1cc(/C(=N\O)c2cc(OC)c(OC)c(OC)c2)n2cc(C)cc(C)c12,15.8%
13,CSc1ccc(-c2cc(-c3ccc(NC(=O)CCCN4CCCC4)cc3)nc(-c3ccc(NC(=O)CCCN4CCCC4)cc3)c2)cc1,14.4%
14,N#CC1=C(N)Oc2c(ccc3ccccc23)C1c1ccccc1 (stereo unspecified),23.1%
15,COc1ccc(-c2cc(-c3cc(OC)c(OC)c(OC)c3)nc(N3CCOCC3)c2C#N)cc1,76%
16,CNC(=O)c1cc(Oc2ccc3nc(NC(=O)c4cccc(C(F)(F)F)c4)sc3c2)ccn1,106%
17,O=c1c2cc(F)ccc2sc2c(N3CCNCC3)nc3ccc(F)cc3c12,-59.9% (active)
18,COc1ccc2c(c1)c(-c1nc(-c3cn(C)c4ncccc34)cs1)cn2CCCN1CCCCC1,70.9%
19,Cc1ccccc1CNC(=O)C1CN(c2ccc(Cl)cc2)N(c2ccc(Cl)cc2)C1=O (stereo unspecified),83.2%
20,CCN(CC)CC(O)CNc1c2ccc([N+](=O)[O-])cc2nc2cc(OC)c(OC)cc12 (stereo unspecified),-44.5% (active)
21,O=C1CS/C(=N\Nc2cc(=O)[nH]c3ccccc23)N1c1ccccc1,96.9%
22,CN(C)CCCCC(C(=O)CBr)(c1ccccc1)c1ccccc1,-53.1% (active)
23,c1ccc(Cn2cc3c(c2)-c2nc(Nc4ccccc4)ncc2CC3)cc1,115% [100 µM]
24,Clc1ccc(CNc2ccc3nc(CCC4CCCCC4)[nH]c3c2)cc1,-43.5% (active)
25,Nc1ncc(-c2ccc3ncnc(N4CCc5cc(F)c(F)cc54)c3c2)cn1,4.19% (active)
26,COc1cc([C@@H]2c3cc4c(cc3[C@H](O)[C@H]3COC(=O)[C@@H]23)OCO4)cc(OC)c1OC,-1.25% (active) and -3.58% (active)

# Source: PubChem BioAssay (NCI)
